The sample as a whole holds a higher share of hits than the screen did.
LmPK inh = qHTS Assay for Inhibitors of Leishmania Mexicana Pyruvate Kinase (LmPK). Q27686. 290,000 tested, 0.37% active. purified LmPK, Kinase-Glo ATP luminescence, 1 h. Potency, µM (top dose mostly 57.5 µM), without a hit: at the top dose activity change, negative = inhibition, actives largely listed as inhibitors. AID 1721, 2009; also: potency is read from the fitted curve at half-maximal effect; % is scaled to controls: 0 for no effect and ±100 for the full control effect
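0.1 nM LmPK, 0.5 mM PEP, 0.1 mM ADP; 50 mM imidazole pH 7.2, 7 mM MgCl2, 50 mM KCl; 1 h RT. Kinase-Glo luminescence readout, normalized to no-enzyme (full inhibition) and uninhibited wells.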
Shiga inhibitor = A qHTS for Small Molecule Inhibitors of Shiga Toxin; Vero cells, Shiga toxin protein synthesis inhibition reporter; inhibition, % at 38.7 µM; 290,000 tested, 9.2% active; in the data active = inhibition mostly above about 28%, no sharp cut-off; inactive = mostly below about 43%; also: 0% is about no effect
TbPYK inhibitor = qHTS of Trypanosoma Brucei Inhibitors; pyruvate kinase (Trypanosoma brucei), Q57TT1; TbPYK enzyme, Kinase-Glo Plus ATP luminescence, 45 min; Potency, µM (top dose mostly 76.8 µM), inactives show at the top dose activity, negative = inhibition, hits mostly inhibitors; 410,000 tested, 0.12% active; also: potency is read from the fitted curve at half-maximal effect; % is scaled to controls: 0 for no effect and ±100 for the full control effect; nearly all actives have a fitted effect of over 50% in size
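Quantitative HTS: titrated library compounds versus trypanosomal pyruvate kinase in TEA buffer (pH 7.2) containing KCl, MgCl2, BSA and Tween-20. Reactions were initiated with ADP, 130 uM final. Kinase-Glo Plus luminescence was read after 45 min at RT.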
Giardia FBPA inh = qHTS Assay for Inhibitors of Fructose-1,6-bisphosphate Aldolase from Giardia Lamblia. 290,000 tested, 0.71% active. purified Giardia FBPA. Potency, µM (doses to about 59.6 µM), without a hit: at the top dose activity, negative = inhibition, hits mostly inhibitors; also: potency is read from the fitted curve at half-maximal effect; % is scaled to controls: 0 for no effect and ±100 for the full control effect; nearly all actives have a fitted effect of over 55% in size
Target sequence (A8B2U2 whole entry, looked up): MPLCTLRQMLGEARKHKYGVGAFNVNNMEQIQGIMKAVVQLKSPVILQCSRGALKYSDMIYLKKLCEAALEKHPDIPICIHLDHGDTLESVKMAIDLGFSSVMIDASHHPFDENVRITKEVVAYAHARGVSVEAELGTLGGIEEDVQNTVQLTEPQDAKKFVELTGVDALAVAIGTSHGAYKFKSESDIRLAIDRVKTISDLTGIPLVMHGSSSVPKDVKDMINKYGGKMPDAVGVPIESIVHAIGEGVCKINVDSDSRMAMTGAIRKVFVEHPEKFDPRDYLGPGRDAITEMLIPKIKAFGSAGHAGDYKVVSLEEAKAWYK
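40 nM FBPA preincubated 10 min at RT with compound (up to 57.5 uM final), then substrate plus GAPDH/TPI/NAD/arsenate coupling and diaphorase/resazurin added. Fluorescence read after 20 min at RT, 525/598 nm.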
CHX counter = Cycloheximide Counterscreen for Small Molecule Inhibitors of Shiga Toxin | 300,000 tested, 12% active | AID 2314, 2010 | cell reporter, cycloheximide protein synthesis inhibition counterscreen | max response, %; in the data active = max response mostly above about 13%, no sharp cut-off; inactive = mostly below about 14%; also: read at 38.3 µM for the half of the compounds with a filed dose; 0% is about no effect
RE007 growth inh = qHTS Assay for Inhibitors of the HIV-1 protein Vpr | 360,000 tested, 0.21% active | AID 651644, 2012 | Potency, µM (highest dose often 92.2 µM), without a hit: top-dose activity change, negative = less growth, most hits filed as inhibitors | S. pombe RE007 Vpr strain, BacTiter-Glo ATP luminescence, 24 h; active = well fitted falling curve with a large enough effect; inconclusive = small, poorly fitted or top-dose-only effect; inactive = no such curve, though single readings can be large or run the other way; also: potency is read from the fitted curve at half-maximal effect; % is scaled to controls: 0 for no effect and ±100 for the full control effect; nearly all actives have a fitted effect of over 50% in size
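Fission yeast RE007 carrying one integrated HIV-1 vpr copy, seeded at OD 0.01 in PMG+AL medium with 23 nL pinned compound. Grown 24 h at 30 degrees; viability read by BacTiter-Glo luminescence after 5 min.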
An asterisk follows results filed as active; ? = inconclusive; nt = no result given; [ ] = dose if it differs, or a comment. Unless noted, calls follow the shape of the dose curve; as a rule, active = well fitted curve in the direction sought with a large enough effect; inconclusive = small, poorly fitted or top-dose-only effect, or another doubt; inactive = no such curve, though single readings can be large; an effect the other way counts as inactive or inconclusive.

SMILES	LmPK inh	Shiga inhibitor	TbPYK inhibitor	Giardia FBPA inh	CHX counter	RE007 growth inh
CC(C)CCOc1ccc(C2=NNC(=O)CC2)cc1	-7.6%	43.0*	-7.5%	4.5%	25.5*	36.7%
CC(/C=N/NC(=O)c1cc(C2CC2)[nH]n1)=C\c1ccccc1	0.2%	24.1	2.7%	8.1%	9.5*	9.2%
Cc1ccc(N2CC(NC(=O)C3CCCCC3)CC2=O)cc1C (configuration not stated)	nt	nt	3.2%	nt	nt	nt
CC(=O)Oc1ccc(NC(=O)CSc2ccccc2)cc1	3.2%	50.7	-4.2%	-3.8%	44.7*	-1.1%
Cc1ccc2nc(-c3ccc(NS(=O)(=O)c4ccc(F)c(F)c4)cc3)sc2c1	-5.4%	95.8*	-10.0%	7.6%	63.7*	?
CN1CCc2nc3sc(C(=O)Nc4cccc(C#N)c4)c(N)c3cc2C1	nt	nt	-10.3%	nt	nt	nt
Cc1cccc(NC(=O)Cc2ccc(-c3ccccc3)cc2)n1	-3.0%	13.8	-7.5%	-7.0%	5.4	-9.0%
Cc1cccc(C(=O)Nc2ccc(O)cc2)c1	-22.1%	37.3	2.1%	-13.7%	30.1*	-2.3%
O=S(=O)(NCCS(=O)(=O)N1CCN(c2ccccc2F)CC1)c1ccc(Cl)cc1	nt	nt	3.9%	nt	nt	nt
Cc1nnsc1Sc1ccccn1	-10.3%	6.3	-2.5%	0.8%	2.5	10.2%
COC(=O)c1c(N(S(C)(=O)=O)S(C)(=O)=O)sc2c1CCN(c1ncc(C(F)(F)F)cc1Cl)C2	0.9%	9.2	-4.6%	-25.0%	6.6	-0.6%
CCN(CC)C(=O)c1ccc(NC(=O)COc2ccccc2F)cc1	-13.0%	76.3*	-13.4%	0.6%	22.4*	-7.5%
O=C(/C=C/c1ccc(-c2ccccc2[N+](=O)[O-])o1)c1ccc(F)cc1	0.8%	63.6*	-0.8%	-20.7%	42.8*	-20.8%
CC1CCN(C2CC(=O)N(c3ccccc3)C2=O)CC1 (configuration not stated)	-0.2%	-4.1	-1.7%	4.6%	7.5	20µM*
COc1ccc(N=Nc2cc(OC)c(N)cc2OC)cc1	nt	nt	-13.1%	nt	nt	-25.5%
CCCC[C@H]1CCCO[C@@](C(=O)NCc2ccc(C)o2)(C(F)(F)F)C1	nt	-4.2	nt	-4.3%	-1.5	nt
Fc1ccccc1/C=N/n1cc(-c2ccccc2)[nH]c1=S	?	63.6*	?	0.0%	18.0*	-10.7%
COc1ccc(N=Nc2ccc(N)nc2N)cc1	-15.6%	106.5*	-9.5%	-25.2%	70.0*	-10.0%
CC(=O)ON=C1C=CC(=C(C#N)c2ccccc2)C=C1	nt	nt	?	nt	nt	3.98µM*
COc1ccc(OC)c(C2Nc3ccccc3NC3=C2C(=O)CC(C)(C)C3)c1 (configuration not stated)	-2.3%	33.2	-7.1%	-7.2%	19.4*	8.0%
c1ccc(C[n+]2c(-c3ccccc3)csc2Nc2ccccc2)cc1	3.2%	35.5	-0.2%	6.3%	15.1*	1.0%
COc1ccccc1N1CCN(C(=O)c2cc(-c3ccc(C)c(F)c3)on2)CC1	nt	nt	0.8%	nt	nt	nt
Cc1ccccc1Cn1cc(S(=O)(=O)c2ccc(F)cc2)c(=O)c2cc3c(cc21)OCO3	nt	nt	1.1%	nt	nt	nt
CN(C)c1cccc(C(=O)Nc2ccc(-c3nc4ccccc4s3)cc2)c1	nt	nt	-1.3%	nt	nt	nt
CC(=O)Nc1ccc(NC(=O)CN(c2cccc(C(C)=O)c2)S(C)(=O)=O)cc1	4.2%	-10.1	-1.7%	3.9%	-3.5	-8.8%
SMILES	LmPK inh	Shiga inhibitor	TbPYK inhibitor	Giardia FBPA inh	CHX counter	RE007 growth inh
COc1cccc(C(=O)N(Cc2cccnc2)c2nc3c(OC)ccc(C)c3s2)c1OC	nt	nt	5.6%[15.4 µM]	nt	nt	nt
O=C(NCc1ccco1)c1ccc2ccccc2c1	-9.8%	79.4*	1.8%	-9.7%	35.5*	-11.0%
CCCN(CCC)C(=O)Cn1c(=O)n(Cc2ccc(C(=O)NCCc3ccc(Cl)cc3)cc2)c(=O)c2ccccc21	nt	nt	-8.3%	nt	nt	nt
Cc1ccc2nc3cc([N+](=O)[O-])cc([N+](=O)[O-])c3cc2c1	-1.1%	134.2*	-2.9%	-16.1%	67.6*	?
COc1ccc(CCN(C)C(=O)CCc2nnc(-c3ccccc3)o2)cc1OC	-18.0%	65.4*	-5.3%	2.5%	58.9*	1.2%
Cc1cc(N2CCOCC2)nc2ccc(Cl)cc12	4.1%	61.6*	0.0%	2.3%	41.0*	4.4%
COC(=O)NCC(c1cccnc1)N1CCOCC1 (configuration not stated)	-0.1%	-9.4	-0.2%	-7.0%	-1.3	4.7%
Cc1ccc(C)n1CCN1CCN(C(=O)CC#N)CC1	-0.3%	4.5	4.3%	-27.0%	7.8	-11.2%
CCOC(=S)NC(=O)c1sc2ccccc2c1Cl	-10.4%	26.6	-10.8%	?	32.3*	?
Cc1cc(N2CCOCC2)nc(-c2ccccc2O)n1	1.0%	-5.6	-2.4%	0.6%	8.8	-24.5%
C[C@H](NC(N)=O)C(=O)Nc1ccc2c(c1)OCO2	1.2%	3.4	-1.0%	5.4%	23.4*	7.4%
C/C(CC(=O)Nc1cccc(C(F)(F)F)c1)=N\NC(=O)C1CCCCC1	3.1%	54.8	-0.1%	-8.8%	26.7*	-11.2%
COc1ccc(/C=C/N(CCc2ccc(OC)c(OC)c2)C(=O)C(F)(F)F)cc1	nt	nt	nt	-3.5%[12.9 µM]	nt	nt
COc1ccc(C(=O)/C(=C/O)N=Nc2ccc(F)cc2)cc1	-1.5%	76.4*	-24.6%	1.5%	58.2*	-47.8%
O=[N+]([O-])c1cccc(-c2noc(-c3cccs3)n2)c1	-10.0%	77.7*	0.2%	0.9%	34.0*	6.4%
Cc1ccc(C(=O)/C=C/c2ccc3c(c2)OCO3)o1	?	52.4*	-4.0%	0.1%	48.7*	?
O=C(Cc1noc2ccccc12)Nc1ccccn1	-9.1%	87.9*	-2.0%	-1.9%	53.6*	4.7%
COc1cccc(NC(=O)c2ccccc2-c2nc(-c3ccccc3)no2)c1	-2.9%	28.2	-5.3%	-5.8%	18.9*	3.8%
O=C(CSc1ccccn1)NCc1ccc2c(c1)OCO2	5.2%	-7.6	-1.8%	-1.8%	11.8*	-4.0%
O=C(NCCOc1ccccc1)c1cccc(S(=O)(=O)N2CCN(Cc3ccccc3)CC2)c1	nt	nt	-7.3%	nt	nt	-2.6%
COc1ccc(N=C(C)C2=C(O)c3ccccc3C2=O)cc1	-27.4%	114.7*	-5.9%	-3.5%	58.1*	-10.1%
CCn1c(CNC(=O)c2ccc(F)cc2)cc2ccccc21	-1.2%	28.4	6.5%	2.0%	30.1*	1.7%
Cc1c(N)cccc1-c1nc2ccccc2[nH]1	-17.2%	38.6*	0.3%	-14.4%	52.4*	-11.9%
Cc1nn2cc(-c3ccc(Cl)cc3)cnc2c1Cl	-15.7%	49.3*	-1.7%	-2.0%	28.9*	3.7%
Cc1cccc(NC(=S)N/N=C/C(C)c2ccccc2)c1C (configuration not stated)	1.8%	-4.9	?	-7.6%	11.2	6.8%

Screening results deposited in PubChem BioAssay by National Center for Advancing Translational Sciences (NCATS).
